# Results reported in PubChem BioAssay (NCATS).
# Inconclusive results are not listed. Values without a mark were called inactive. The source made the active and inactive calls. The call rests on the fitted dose curve; in most records, active means well fitted curve in the direction sought with a large enough effect; inconclusive means small, poorly fitted or top-dose-only effect, or another doubt; inactive means no such curve, though single readings can be large; an effect the other way counts as inactive or inconclusive. Positions of bridges follow the written chain, without caps; N, C: chain ends. Non-standard residues stand in square brackets, D forms with d. Residues, ends and D or L forms follow the SMILES beside them. ξ: configuration not given here. *: point of attachment. Octanoyl(6-Me) = CCC(C)CCCCC(=O)*; ξThr(3R) = C[C@@H](O)C(N)C(=O)O; dDab = NCC[C@@H](N)C(=O)O; Dab = NCC[C@H](N)C(=O)O
# Legend:
# [1] = Quantitative High-Throughput drug screen in 47 multiple myeloma cell lines against the NCATS MIPE library collection: KMS28PE_JCRB cell viability assay (AID 1918983); further: nearly all actives have a fitted effect of over 35% in size; further: potency means the concentration at half of the fitted maximal effect
# Procedure, shortened: (§1)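 Myeloma cells (500/well) treated with MIPE 4.0 compounds for 48 h at 37 °C, 5% CO2. Viability read as ATP via CellTiter-Glo luminescence after 5 min at RT; DMSO-only wells = 100%, media-only = 0% viability.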
# [2] = Quantitative High-Throughput drug screen in 47 multiple myeloma cell lines against the NCATS MIPE library collection: KMS34_JCRB cell viability assay (AID 1918985); further: nearly all actives have a fitted effect of over 40% in size; further: potency means the concentration at half of the fitted maximal effect
# Procedure, shortened: as §1
# [3] = Quantitative High-Throughput drug screen in 47 multiple myeloma cell lines against the NCATS MIPE library collection: OCIMY7_PLB cell viability assay (AID 1918987); details: OCI-MY7 myeloma viability, CellTiter-Glo ATP, 48 h; viability (% of DMSO): at 45.8 µM (top of the series); further: nearly all actives have a fitted effect of over 65% in size; further: potency means the concentration at half of the fitted maximal effect
# Procedure, shortened: as §1
# [4] = Quantitative High-Throughput drug screen in 47 multiple myeloma cell lines against the NCATS MIPE library collection: OCIMY5_PLB cell viability assay (AID 1918988); further: nearly all actives have a fitted effect of over 65% in size; further: potency means the concentration at half of the fitted maximal effect
# Procedure, shortened: as §1
# [5] = Quantitative High-Throughput drug screen in 47 multiple myeloma cell lines against the NCATS MIPE library collection: SKMM1_PLB cell viability assay (AID 1919863); details: SKMM1 myeloma viability, CellTiter-Glo ATP, 48 h; viability: active compounds read low; further: nearly all actives have a fitted effect of over 35% in size; further: potency means the concentration at half of the fitted maximal effect
# Procedure, shortened: as §1
# [6] = Quantitative High-Throughput drug screen in 47 multiple myeloma cell lines against the NCATS MIPE library collection: U266_ATCC cell viability assay (AID 1919864); further: nearly all actives have a fitted effect of over 35% in size; further: potency means the concentration at half of the fitted maximal effect
# Procedure, shortened: as §1
# [7] = Quantitative High-Throughput drug screen in 47 multiple myeloma cell lines against the NCATS MIPE library collection: XG6_PLB cell viability assay (AID 1919865); further: nearly all actives have a fitted effect of over 40% in size; further: potency means the concentration at half of the fitted maximal effect
# Procedure, shortened: as §1
# [8] = Quantitative High-Throughput drug screen in 47 multiple myeloma cell lines against the NCATS MIPE library collection: XG1_PLB cell viability assay (AID 1919866); further: nearly all actives have a fitted effect of over 35% in size; further: potency means the concentration at half of the fitted maximal effect
# Procedure, shortened: as §1
# [9] = Quantitative High-Throughput drug screen in 47 multiple myeloma cell lines against the NCATS MIPE library collection: VP6_DJ cell viability assay (AID 1919867); further: nearly all actives have a fitted effect of over 40% in size; further: potency means the concentration at half of the fitted maximal effect
# Procedure, shortened: as §1
# [10] = Quantitative High-Throughput drug screen in 47 multiple myeloma cell lines against the NCATS MIPE library collection: UTMC2_PLB cell viability assay (AID 1919868); details: CellTiter-Glo ATP luminescence, 48 h; viability (% of DMSO control): at 45.8 µM (top of the series); further: potency means the concentration at half of the fitted maximal effect; nearly all actives have a fitted effect of over 55% in size
# Procedure, shortened: as §1
# [11] = Quantitative High-Throughput drug screen in 47 multiple myeloma cell lines against the NCATS MIPE library collection: RPMI8226_ATCC cell viability assay (AID 1919871); further: nearly all actives have a fitted effect of over 30% in size; further: potency means the concentration at half of the fitted maximal effect
# Procedure, shortened: as §1
# [12] = Quantitative High-Throughput drug screen in 47 multiple myeloma cell lines against the NCATS MIPE library collection: KMS11_JCRBsus cell viability assay (AID 1919873); further: nearly all actives have a fitted effect of over 50% in size; further: potency means the concentration at half of the fitted maximal effect
# Procedure, shortened: as §1
# [13] = Quantitative High-Throughput drug screen in 47 multiple myeloma cell lines against the NCATS MIPE library collection: KMS28BM_JCRB cell viability assay (AID 1919874); further: nearly all actives have a fitted effect of over 35% in size; further: potency means the concentration at half of the fitted maximal effect
# Procedure, shortened: as §1
# [14] = Quantitative High-Throughput drug screen in 47 multiple myeloma cell lines against the NCATS MIPE library collection: PE2_PLB cell viability assay (AID 1919869); further: nearly all actives have a fitted effect of over 35% in size; further: potency means the concentration at half of the fitted maximal effect
# Procedure, shortened: as §1
# [15] = Quantitative High-Throughput drug screen in 47 multiple myeloma cell lines against the NCATS MIPE library collection: PCM6_Riken cell viability assay (AID 1919870); further: nearly all actives have a fitted effect of over 30% in size; further: potency means the concentration at half of the fitted maximal effect
# Procedure, shortened: as §1
# [16] = Quantitative High-Throughput drug screen in 47 multiple myeloma cell lines against the NCATS MIPE library collection: OPM2_DSMZ cell viability assay (AID 1919872); further: nearly all actives have a fitted effect of over 30% in size; further: potency means the concentration at half of the fitted maximal effect
# Procedure, shortened: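 Myeloma cell lines, 500 cells per well, exposed to MIPE 4.0 library compounds for 48 h at 37C, 5% CO2. Viability from ATP by CellTiter-Glo luminescence; normalised to DMSO (100%) and media-only (0%) wells.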
# [17] = Quantitative High-Throughput drug screen in 47 multiple myeloma cell lines against the NCATS MIPE library collection: OPM1_PLB cell viability assay (AID 1918989); further: nearly all actives have a fitted effect of over 40% in size; further: potency means the concentration at half of the fitted maximal effect
# Procedure, shortened: as §1
# [18] = target: Cytochrome P450 2D6 (Homo sapiens) (UniProt P10635); assay: qHTS for inhibitors of CYP2D6 against the NCATS DSHEA and TCM libraries (AID 1919972); further: on the % scale 0 is the no-effect control and ±100 the full control effect
# Procedure, shortened: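 Steps: enzyme plus luciferin substrate dispensed; test substances pinned; 15 min RT; 1x NADPH regenerating solution added, 30–45 min RT protected from light; detection reagent, 30 min RT; luminescence measured. Minus-enzyme wells as background.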
# Sequence of Cytochrome P450 2D6 (Homo sapiens) (P10635 whole entry, looked up): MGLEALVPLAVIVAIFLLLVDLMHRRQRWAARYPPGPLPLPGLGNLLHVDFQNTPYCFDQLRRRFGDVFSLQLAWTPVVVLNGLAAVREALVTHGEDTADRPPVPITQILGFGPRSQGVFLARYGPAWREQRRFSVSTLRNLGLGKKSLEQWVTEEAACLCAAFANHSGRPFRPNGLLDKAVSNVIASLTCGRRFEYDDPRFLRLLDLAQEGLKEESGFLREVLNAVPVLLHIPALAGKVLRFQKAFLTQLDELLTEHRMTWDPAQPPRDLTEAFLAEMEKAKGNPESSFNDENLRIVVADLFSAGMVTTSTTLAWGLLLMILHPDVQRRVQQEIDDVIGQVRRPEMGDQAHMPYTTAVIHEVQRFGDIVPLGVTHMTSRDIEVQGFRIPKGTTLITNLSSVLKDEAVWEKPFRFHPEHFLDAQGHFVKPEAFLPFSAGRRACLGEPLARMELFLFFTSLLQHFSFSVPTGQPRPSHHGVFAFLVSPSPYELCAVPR
Structure (SMILES),Potency [1],Potency [2],Potency [3],Potency [4],Potency [5],Potency [6],Potency [7],Potency [8],Potency [9],Potency [10],Potency [11],Potency [12],Potency [13],Potency [14],Potency [15],Potency [16],Potency [17],viability [5] [%],outcome [18]
C=CC[C@@H]1C=C(C)C[C@H](C)C[C@H](OC)[C@H]2O[C@@](O)(C(=O)C(=O)N3CCCC[C@H]3C(=O)O[C@H](C(C)=C[C@@H]3CC[C@H](O)[C@H](OC)C3)[C@@H](C)[C@@H](O)CC1=O)[C@@H](C)C[C@@H]2OC,2350 nM (active),1480 nM (active),2090 nM (active),662 nM (active),1180 nM (active),1320 nM (active),1480 nM (active),2350 nM (active),833 nM (active),2960 nM (active),2090 nM (active),833 nM (active),833 nM (active),,,,,,
COc1ccc(C[C@@H](C)[C@@H](C)Cc2ccc(OC)c(OC)c2)cc1OC,332 nM (active),132 nM (active),296 nM (active),469 nM (active),372 nM (active),935 nM (active),264 nM (active),187 nM (active),833 nM (active),209 nM (active),1180 nM (active),132 nM (active),,332 nM (active),332 nM (active),,,,
CC(C)c1cc(C(C)C)c(CC(=O)NS(=O)(=O)Oc2c(C(C)C)cccc2C(C)C)c(C(C)C)c1,23500 nM (active),18700 nM (active),,33200 nM (active),26400 nM (active),inactive,,,,10500 nM (active),,2350 nM (active),inactive,5900 nM (active),,23500 nM (active),,,
CC(C)(C)c1nc2c3cc[nH]c(=O)c3c3cc(F)ccc3c2[nH]1,6620 nM (active),1660 nM (active),332 nM (active),1870 nM (active),935 nM (active),1870 nM (active),1320 nM (active),743 nM (active),,187 nM (active),2960 nM (active),662 nM (active),2090 nM (active),833 nM (active),743 nM (active),1660 nM (active),,,
COc1ccc(C(C)=O)c(O)c1,inactive,inactive,,inactive,,,18700 nM (active),,,,inactive,inactive,,inactive,inactive,inactive,inactive,112,inactive
Cc1ccc2nc(NCCN)c3ncc(C)n3c2c1,4180 nM (active),8330 nM (active),6620 nM (active),,4690 nM (active),3720 nM (active),1870 nM (active),2350 nM (active),5260 nM (active),4690 nM (active),6620 nM (active),,6620 nM (active),9350 nM (active),2640 nM (active),11800 nM (active),13200 nM (active),,
C#CCC(Cc1cnc2nc(N)nc(N)c2n1)c1ccc(C(=O)N[C@@H](CCC(=O)O)C(=O)O)cc1 (some centres undefined),inactive,209 nM (active),,inactive,,372 nM (active),41.8 nM (active),59 nM (active),118 nM (active),372 nM (active),inactive,93.5 nM (active),33.2 nM (active),418 nM (active),,33.2 nM (active),,117,
CCOC(=O)N1CCN([N+]([O-])=NOc2ccc([N+](=O)[O-])cc2C#N)CC1,1180 nM (active),526 nM (active),590 nM (active),833 nM (active),,833 nM (active),,372 nM (active),743 nM (active),526 nM (active),1050 nM (active),662 nM (active),935 nM (active),,469 nM (active),935 nM (active),,,
O=C(O)C(=O)Nc1cccc(C2=NN=N[N]2)c1,inactive,inactive,,inactive,,,inactive,inactive,inactive,,inactive,,inactive,inactive,inactive,inactive,inactive,129,
O=C(NC1CC1)c1cccc(-c2ccc3c(NC(=O)C4CC4)n[nH]c3c2)c1,10500 nM (active),20900 nM (active),7430 nM (active),332 nM (active),,,1480 nM (active),1050 nM (active),9350 nM (active),,,,,,,14800 nM (active),14800 nM (active),,
COc1cc(OC)c(C=CS(=O)(=O)Cc2ccc(OC)c(NCC(=O)O)c2)c(OC)c1,469 nM (active),209 nM (active),264 nM (active),,235 nM (active),526 nM (active),833 nM (active),,372 nM (active),166 nM (active),1660 nM (active),93.5 nM (active),132 nM (active),469 nM (active),,372 nM (active),332 nM (active),,
CCC(C)CCCCC(=O)N[C@@H](CCN)C(=O)NC(C(=O)N[C@H](CCN)C(=O)N[C@@H]1CCNC(=O)C([C@@H](C)O)NC(=O)[C@@H](CCN)NC(=O)[C@@H](CCN)NC(=O)[C@@H](CC(C)C)NC(=O)[C@H](Cc2ccccc2)NC(=O)[C@H](CCN)NC1=O)[C@@H](C)O (stereo partly drawn) ({Octanoyl(6-Me)}-[Dab][ξThr(3R)][dDab][dDab][Dab]F[dL][dDab][dDab][ξThr(3R)]; lactam 4-C),inactive,inactive,inactive,,,,,,inactive,,inactive,,inactive,inactive,,,,,
